What all share (assay): DAPPL (digital affinity profiling via proximity ligation, sequencing); 10 mM Tris-HCl pH 7.5, 50 mM NaCl, 1 mM DTT, 4% glycerol, room temperature, 30 min; GST-TFs on glutathione beads, 16-mer random dsDNA library, 0.1% formaldehyde crosslink after washing; high values mean tight binding
One experiment concerns the target T1, FEV (Homo sapiens, UniProt Q99581 1-238).
T1 sequence: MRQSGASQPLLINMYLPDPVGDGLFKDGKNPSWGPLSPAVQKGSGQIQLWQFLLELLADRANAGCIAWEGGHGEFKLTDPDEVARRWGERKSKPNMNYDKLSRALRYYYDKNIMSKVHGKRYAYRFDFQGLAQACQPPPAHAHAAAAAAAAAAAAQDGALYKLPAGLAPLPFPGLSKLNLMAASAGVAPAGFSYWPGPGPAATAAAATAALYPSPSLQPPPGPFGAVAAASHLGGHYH
As to conditions: protein: recombinant; tags: N-terminal GST; dsDNA, one strand shown. Put shortly: (§1)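 Binding signal is each hexamer's read frequency for a factor divided by its frequency in the tag-only sample. The factors were GST-fused human transcription factors from yeast, captured on glutathione beads, DNA-barcoded and pooled with that sample. Pools were incubated with 200 nmole of a random double-stranded 16-mer DNA library in Tris/NaCl/DTT/glycerol buffer at room temperature for 30 min, then washed, crosslinked with 0.1% formaldehyde, proximity-ligated with BsaI/T4 ligase (1 h, 37 °C), PCR-amplified and sequenced on an Illumina NextSeq500.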

Another experiment addresses ETV5 (Homo sapiens, UniProt P41161 1-510). As to conditions: protein: recombinant; tags: N-terminal GST; dsDNA, one strand shown. A digest of the protocol:
as §1

A further experiment has as its target HSF1 (Homo sapiens, UniProt Q00613 1-529). The following applies: protein: recombinant; tags: N-terminal GST; chain copies: 3; dsDNA, one strand shown. A digest of the protocol:
as §1

The next experiment addresses T2, SPIC (Homo sapiens, UniProt Q8N5J4 1-248).
T2 sequence: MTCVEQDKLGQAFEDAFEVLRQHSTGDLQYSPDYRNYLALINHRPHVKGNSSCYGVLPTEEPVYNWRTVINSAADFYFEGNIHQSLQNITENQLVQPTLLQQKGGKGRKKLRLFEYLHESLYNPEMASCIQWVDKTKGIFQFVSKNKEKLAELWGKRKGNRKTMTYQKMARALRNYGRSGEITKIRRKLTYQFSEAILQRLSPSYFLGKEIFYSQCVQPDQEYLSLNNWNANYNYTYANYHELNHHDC
The following applies: protein: recombinant; tags: N-terminal GST; dsDNA, one strand shown. Put shortly: as §1

In the next experiment the target is ELF4 (Homo sapiens, UniProt Q99607 1-663). The following applies: protein: recombinant; tags: N-terminal GST; dsDNA, one strand shown. Put shortly: as §1
Sequence of ELF4 (Q99607 whole entry): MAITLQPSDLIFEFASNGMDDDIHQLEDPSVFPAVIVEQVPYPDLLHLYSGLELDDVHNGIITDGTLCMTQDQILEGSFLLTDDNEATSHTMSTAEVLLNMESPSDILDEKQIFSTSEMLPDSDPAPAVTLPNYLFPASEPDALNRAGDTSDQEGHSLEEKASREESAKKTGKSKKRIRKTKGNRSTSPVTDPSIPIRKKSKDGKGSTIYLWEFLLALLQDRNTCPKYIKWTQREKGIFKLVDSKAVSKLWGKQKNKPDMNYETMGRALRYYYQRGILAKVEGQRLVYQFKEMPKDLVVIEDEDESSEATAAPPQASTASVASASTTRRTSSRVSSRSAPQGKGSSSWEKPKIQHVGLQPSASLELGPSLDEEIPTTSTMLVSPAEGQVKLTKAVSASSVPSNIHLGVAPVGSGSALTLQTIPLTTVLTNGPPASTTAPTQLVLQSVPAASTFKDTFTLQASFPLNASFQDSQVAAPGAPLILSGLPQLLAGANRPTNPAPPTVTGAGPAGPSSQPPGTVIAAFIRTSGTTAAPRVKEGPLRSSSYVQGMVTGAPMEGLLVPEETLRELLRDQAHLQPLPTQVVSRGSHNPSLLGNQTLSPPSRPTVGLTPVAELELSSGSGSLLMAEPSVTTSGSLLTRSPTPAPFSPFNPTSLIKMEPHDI
Another experiment has as its target T3, ELK4 (Homo sapiens, UniProt P28324-2 1-405).
T3 sequence: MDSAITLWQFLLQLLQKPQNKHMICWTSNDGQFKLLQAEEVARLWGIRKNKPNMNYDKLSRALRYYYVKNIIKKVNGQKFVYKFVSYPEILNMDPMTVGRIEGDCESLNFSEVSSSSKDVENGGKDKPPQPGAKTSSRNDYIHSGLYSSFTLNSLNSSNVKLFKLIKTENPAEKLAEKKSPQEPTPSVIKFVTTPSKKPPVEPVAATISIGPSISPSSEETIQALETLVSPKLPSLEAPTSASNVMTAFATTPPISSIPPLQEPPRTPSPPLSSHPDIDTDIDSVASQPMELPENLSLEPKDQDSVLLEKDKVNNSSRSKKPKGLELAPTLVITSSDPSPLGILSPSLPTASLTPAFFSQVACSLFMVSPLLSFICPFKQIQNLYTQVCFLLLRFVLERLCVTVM
As to conditions: protein: recombinant; tags: N-terminal GST; dsDNA, one strand shown. Put shortly:
as §1

The next experiment deals with T4, ETV2 (Homo sapiens, UniProt O00321 1-342).
T4 sequence: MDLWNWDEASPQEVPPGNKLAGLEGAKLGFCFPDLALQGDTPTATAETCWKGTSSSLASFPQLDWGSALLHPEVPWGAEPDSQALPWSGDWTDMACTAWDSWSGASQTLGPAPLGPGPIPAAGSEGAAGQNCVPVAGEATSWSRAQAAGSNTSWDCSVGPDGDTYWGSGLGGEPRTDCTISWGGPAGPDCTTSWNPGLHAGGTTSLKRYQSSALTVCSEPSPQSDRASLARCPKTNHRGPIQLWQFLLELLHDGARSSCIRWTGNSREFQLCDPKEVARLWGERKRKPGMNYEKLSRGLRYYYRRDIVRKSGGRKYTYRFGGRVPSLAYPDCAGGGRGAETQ
As to conditions: protein: recombinant; tags: N-terminal GST; dsDNA, one strand shown. A digest of the protocol:
as §1

Another experiment deals with T5, ELF3 (Homo sapiens, UniProt P78545 1-371).
T5 sequence: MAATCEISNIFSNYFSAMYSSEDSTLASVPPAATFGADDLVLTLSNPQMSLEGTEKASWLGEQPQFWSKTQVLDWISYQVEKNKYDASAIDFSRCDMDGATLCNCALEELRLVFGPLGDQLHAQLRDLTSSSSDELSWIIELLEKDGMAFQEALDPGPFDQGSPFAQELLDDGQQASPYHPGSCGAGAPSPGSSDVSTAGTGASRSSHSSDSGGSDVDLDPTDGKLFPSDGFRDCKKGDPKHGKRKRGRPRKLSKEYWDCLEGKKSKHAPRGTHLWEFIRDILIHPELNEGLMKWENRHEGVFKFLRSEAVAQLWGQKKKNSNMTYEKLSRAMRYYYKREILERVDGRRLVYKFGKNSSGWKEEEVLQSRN
As to conditions: protein: recombinant; tags: N-terminal GST; dsDNA, one strand shown. Put shortly: as §1

A further experiment deals with CRX (Homo sapiens, UniProt O43186 1-299). As to conditions: protein: recombinant; tags: N-terminal GST; dsDNA, one strand shown. Put shortly:
as §1

The next experiment concerns the target ETV1 (Homo sapiens, UniProt P50549 1-477). The following applies: protein: recombinant; tags: N-terminal GST; dsDNA, one strand shown. Put shortly:
as §1

The target of the next experiment is T6, ERF (Homo sapiens, UniProt P50548 1-548).
T6 sequence: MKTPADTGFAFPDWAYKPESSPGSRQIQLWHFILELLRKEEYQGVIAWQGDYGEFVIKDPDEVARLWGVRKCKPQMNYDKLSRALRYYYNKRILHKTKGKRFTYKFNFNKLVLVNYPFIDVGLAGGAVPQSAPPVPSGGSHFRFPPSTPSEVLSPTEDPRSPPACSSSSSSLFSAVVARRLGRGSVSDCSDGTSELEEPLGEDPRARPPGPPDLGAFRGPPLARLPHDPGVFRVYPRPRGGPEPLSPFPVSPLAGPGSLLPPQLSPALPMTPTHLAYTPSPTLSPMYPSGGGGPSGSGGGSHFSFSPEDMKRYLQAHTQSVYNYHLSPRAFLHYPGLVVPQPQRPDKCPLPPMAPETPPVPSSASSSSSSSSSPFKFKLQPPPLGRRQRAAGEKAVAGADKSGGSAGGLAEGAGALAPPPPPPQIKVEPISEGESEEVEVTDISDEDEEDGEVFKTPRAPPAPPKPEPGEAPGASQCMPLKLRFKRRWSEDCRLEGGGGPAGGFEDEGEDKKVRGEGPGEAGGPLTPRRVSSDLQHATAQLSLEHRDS
As to conditions: protein: recombinant; tags: N-terminal GST; dsDNA, one strand shown. Put shortly: as §1

A further experiment has as its target T7, ETV3L (Homo sapiens, UniProt Q6ZN32 1-361).
T7 sequence: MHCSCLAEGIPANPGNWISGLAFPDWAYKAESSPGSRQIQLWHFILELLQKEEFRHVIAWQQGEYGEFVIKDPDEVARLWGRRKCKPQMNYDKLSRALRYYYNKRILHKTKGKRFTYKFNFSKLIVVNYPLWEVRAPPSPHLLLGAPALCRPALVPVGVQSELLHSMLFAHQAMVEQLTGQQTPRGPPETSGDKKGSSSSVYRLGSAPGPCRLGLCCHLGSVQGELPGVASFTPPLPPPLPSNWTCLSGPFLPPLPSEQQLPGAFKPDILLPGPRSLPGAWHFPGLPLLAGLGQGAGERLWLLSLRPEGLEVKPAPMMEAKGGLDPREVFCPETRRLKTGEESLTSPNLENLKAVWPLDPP
As to conditions: protein: recombinant; tags: N-terminal GST; dsDNA, one strand shown. A digest of the protocol:
as §1

A further experiment concerns the target T8, ETS2 (Homo sapiens, UniProt P15036 1-469).
T8 sequence: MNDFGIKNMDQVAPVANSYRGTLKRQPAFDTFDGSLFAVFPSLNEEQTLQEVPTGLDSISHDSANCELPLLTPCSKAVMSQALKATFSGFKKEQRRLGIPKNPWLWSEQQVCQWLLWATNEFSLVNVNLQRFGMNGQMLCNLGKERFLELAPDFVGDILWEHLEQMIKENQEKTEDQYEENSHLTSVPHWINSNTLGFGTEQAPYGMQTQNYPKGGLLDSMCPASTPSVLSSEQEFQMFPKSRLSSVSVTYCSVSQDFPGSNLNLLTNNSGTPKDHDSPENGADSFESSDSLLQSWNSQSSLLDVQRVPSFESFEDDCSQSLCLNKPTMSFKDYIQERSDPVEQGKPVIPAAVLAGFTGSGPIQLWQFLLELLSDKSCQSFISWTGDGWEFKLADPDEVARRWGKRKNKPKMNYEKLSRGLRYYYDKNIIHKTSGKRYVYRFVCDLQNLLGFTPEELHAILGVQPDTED
As to conditions: protein: recombinant; tags: N-terminal GST; dsDNA, one strand shown. Put shortly: as §1

The target in the next experiment is T9, SPDEF (Homo sapiens, UniProt O95238 1-335).
T9 sequence: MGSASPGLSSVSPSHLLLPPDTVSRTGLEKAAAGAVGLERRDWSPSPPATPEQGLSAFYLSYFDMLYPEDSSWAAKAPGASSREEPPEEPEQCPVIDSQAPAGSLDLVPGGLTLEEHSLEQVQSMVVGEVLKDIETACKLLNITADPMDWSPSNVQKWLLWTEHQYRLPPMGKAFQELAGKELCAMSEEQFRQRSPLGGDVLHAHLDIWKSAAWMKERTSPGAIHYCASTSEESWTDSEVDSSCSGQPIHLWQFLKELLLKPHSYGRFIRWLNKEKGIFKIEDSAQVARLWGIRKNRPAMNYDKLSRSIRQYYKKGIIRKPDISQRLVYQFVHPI
The following applies: protein: recombinant; tags: N-terminal GST; dsDNA, one strand shown. Put shortly:
as §1

The target in a further experiment is T10, ETV7 (Homo sapiens, UniProt Q9Y603 1-341).
T10 sequence: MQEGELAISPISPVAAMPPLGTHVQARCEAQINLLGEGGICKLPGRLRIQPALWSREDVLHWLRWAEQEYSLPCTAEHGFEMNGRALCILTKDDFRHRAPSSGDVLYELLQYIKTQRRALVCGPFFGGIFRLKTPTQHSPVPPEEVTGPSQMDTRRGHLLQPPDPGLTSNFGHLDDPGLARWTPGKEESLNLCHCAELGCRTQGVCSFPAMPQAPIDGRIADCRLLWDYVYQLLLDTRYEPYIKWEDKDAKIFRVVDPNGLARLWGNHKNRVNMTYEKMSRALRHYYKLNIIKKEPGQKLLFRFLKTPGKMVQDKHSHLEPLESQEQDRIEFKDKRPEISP
The following applies: protein: recombinant; tags: N-terminal GST; dsDNA, one strand shown. Put shortly: as §1

A further experiment has as its target T11, ELF5 (Homo sapiens, UniProt Q9UKW6-2 1-255).
T11 sequence: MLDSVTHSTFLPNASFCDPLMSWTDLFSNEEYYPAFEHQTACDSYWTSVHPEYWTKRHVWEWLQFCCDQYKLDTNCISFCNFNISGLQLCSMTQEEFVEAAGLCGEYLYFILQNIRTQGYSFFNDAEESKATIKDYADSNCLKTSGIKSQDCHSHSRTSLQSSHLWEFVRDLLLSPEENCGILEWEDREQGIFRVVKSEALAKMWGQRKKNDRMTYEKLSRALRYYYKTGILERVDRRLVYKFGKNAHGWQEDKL
The following applies: protein: recombinant; tags: N-terminal GST; dsDNA, one strand shown. A digest of the protocol: as §1

Another experiment has as its target T12, ETV3 (Homo sapiens, UniProt P41162-2 1-143).
T12 sequence: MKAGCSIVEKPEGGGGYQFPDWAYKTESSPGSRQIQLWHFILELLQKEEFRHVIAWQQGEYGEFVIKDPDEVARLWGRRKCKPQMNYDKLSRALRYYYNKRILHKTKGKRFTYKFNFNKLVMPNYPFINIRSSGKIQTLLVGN
As to conditions: protein: recombinant; tags: N-terminal GST; dsDNA, one strand shown. A digest of the protocol: as §1

Another experiment has as its target ETV6 (Homo sapiens, UniProt P41212 1-452). As to conditions: protein: recombinant; tags: N-terminal GST; dsDNA, one strand shown. Put shortly:
as §1

The values that follow come from publication PMC7862700, “An all-to-all approach to the identification of sequence-specific readers for epigenetic DNA modifications on cytosine”.

Sequence of HSF1 (Q00613 whole entry): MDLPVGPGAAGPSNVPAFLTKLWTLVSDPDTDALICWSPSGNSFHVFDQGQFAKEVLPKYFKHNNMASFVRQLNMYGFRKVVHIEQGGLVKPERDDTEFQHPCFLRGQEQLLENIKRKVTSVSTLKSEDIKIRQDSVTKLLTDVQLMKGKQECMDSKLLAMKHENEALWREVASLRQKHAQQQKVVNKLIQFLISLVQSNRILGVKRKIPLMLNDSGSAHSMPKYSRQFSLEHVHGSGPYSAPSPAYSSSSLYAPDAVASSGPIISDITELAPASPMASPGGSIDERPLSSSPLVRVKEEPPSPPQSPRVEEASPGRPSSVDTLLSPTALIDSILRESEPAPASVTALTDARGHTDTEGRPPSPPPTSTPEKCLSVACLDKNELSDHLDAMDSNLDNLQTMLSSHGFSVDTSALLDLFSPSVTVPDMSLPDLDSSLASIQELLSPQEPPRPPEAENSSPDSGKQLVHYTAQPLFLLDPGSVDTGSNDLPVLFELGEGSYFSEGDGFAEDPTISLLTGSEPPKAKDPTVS
Sequence of ETV1 (P50549 whole entry): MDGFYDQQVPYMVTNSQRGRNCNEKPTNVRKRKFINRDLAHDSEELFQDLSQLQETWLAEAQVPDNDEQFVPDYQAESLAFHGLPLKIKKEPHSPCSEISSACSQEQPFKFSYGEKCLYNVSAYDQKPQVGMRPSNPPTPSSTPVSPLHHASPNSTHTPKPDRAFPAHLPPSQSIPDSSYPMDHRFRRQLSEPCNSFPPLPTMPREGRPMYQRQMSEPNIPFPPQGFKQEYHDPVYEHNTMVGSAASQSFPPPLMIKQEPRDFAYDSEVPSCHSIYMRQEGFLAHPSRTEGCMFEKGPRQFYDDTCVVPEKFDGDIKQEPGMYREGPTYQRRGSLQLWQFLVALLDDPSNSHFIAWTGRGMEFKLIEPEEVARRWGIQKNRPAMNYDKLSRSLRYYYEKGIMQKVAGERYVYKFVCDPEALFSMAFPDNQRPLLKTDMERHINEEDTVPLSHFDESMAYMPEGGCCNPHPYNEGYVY
Sequence of CRX (O43186 whole entry): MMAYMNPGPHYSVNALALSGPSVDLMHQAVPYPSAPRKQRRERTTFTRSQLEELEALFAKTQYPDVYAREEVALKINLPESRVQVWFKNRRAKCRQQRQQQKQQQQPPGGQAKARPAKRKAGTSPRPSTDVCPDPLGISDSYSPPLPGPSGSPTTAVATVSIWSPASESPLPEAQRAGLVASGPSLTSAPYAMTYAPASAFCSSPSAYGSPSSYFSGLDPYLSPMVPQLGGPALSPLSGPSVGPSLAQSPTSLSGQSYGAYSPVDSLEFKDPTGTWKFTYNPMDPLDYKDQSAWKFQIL
Sequence of ETV6 (P41212 whole entry): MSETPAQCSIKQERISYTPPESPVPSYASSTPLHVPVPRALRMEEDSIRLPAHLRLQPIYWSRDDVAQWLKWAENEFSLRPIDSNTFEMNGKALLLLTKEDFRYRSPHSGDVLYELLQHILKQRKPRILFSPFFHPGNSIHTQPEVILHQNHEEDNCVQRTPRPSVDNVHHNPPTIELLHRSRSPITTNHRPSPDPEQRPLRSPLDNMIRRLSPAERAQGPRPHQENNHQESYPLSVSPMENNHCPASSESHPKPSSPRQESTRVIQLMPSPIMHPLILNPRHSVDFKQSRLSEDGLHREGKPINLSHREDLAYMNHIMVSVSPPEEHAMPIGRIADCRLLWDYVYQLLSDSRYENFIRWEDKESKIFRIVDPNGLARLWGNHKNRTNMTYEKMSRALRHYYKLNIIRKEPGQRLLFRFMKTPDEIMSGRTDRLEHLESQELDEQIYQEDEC
Sequence of ETV5 (P41161 whole entry): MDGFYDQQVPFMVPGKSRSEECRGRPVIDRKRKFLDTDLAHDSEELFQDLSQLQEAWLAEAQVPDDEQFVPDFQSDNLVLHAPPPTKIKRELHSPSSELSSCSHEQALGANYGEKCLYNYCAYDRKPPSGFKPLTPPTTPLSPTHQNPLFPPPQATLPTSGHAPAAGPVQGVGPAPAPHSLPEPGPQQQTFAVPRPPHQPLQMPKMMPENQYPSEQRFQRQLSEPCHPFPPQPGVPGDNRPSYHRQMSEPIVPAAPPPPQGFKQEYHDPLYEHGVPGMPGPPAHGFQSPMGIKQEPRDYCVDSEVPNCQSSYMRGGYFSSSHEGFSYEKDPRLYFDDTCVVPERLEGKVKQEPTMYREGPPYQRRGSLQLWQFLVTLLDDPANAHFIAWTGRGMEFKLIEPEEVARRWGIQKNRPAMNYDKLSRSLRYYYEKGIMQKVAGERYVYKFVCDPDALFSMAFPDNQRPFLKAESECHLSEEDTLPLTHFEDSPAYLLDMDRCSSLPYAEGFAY

In the case of TATGTT, the binding signal is 1.17 fold enrichment (6-mer frequency, TF over GST control) with FEV; 1.15 fold enrichment (6-mer frequency, TF over GST control) with ETV5; 1.21 fold enrichment (6-mer frequency, TF over GST control) with HSF1; 1.06 fold enrichment (6-mer frequency, TF over GST control) with SPIC; 1.2 fold enrichment (6-mer frequency, TF over GST control) in the experiment with ELF4; 1.29 fold enrichment (6-mer frequency, TF over GST control) with ELK4. In addition, the binding signal was 1.08 fold enrichment (6-mer frequency, TF over GST control) with ETV2; 1.1 fold enrichment (6-mer frequency, TF over GST control) with ELF3; 1.26 fold enrichment (6-mer frequency, TF over GST control) with CRX; 1.1 fold enrichment (6-mer frequency, TF over GST control) with ETV1; 1.17 fold enrichment (6-mer frequency, TF over GST control) with ERF; 1.2 fold enrichment (6-mer frequency, TF over GST control) with ETV3L. Also, the binding signal in the experiment with ETS2 is 1.24 fold enrichment (6-mer frequency, TF over GST control); in the experiment with SPDEF it was 1.18 fold enrichment (6-mer frequency, TF over GST control); with ETV7, 1.33 fold enrichment (6-mer frequency, TF over GST control); in the experiment with ELF5 it was 1.24 fold enrichment (6-mer frequency, TF over GST control); with ETV3 it was 1.26 fold enrichment (6-mer frequency, TF over GST control); with ETV6, 1.08 fold enrichment (6-mer frequency, TF over GST control).
